# From PMC7826789 (International Journal of Molecular Sciences, 2021)
# Assays:
# Conditions in all cases: Compound Concentration (nM):1000
# PDGFRB = test system: PDGFRB
# PDPK1 = test system: PDPK1
# PFCDPK1(P.falciparum) = test system: T1, PFCDPK1(P.falciparum)
# T1 construct: gene CDPK1
# PFPK5(P.falciparum) = test system: T2, PFPK5(P.falciparum)
# T2 construct: gene MAL13P1.279
# PFTAIRE2 = test system: T3, PFTAIRE2
# T3 construct: gene CDK15
# PFTK1 = test system: T4, PFTK1
# T4 construct: gene CDK14
# PHKG1 = test system: PHKG1
# PHKG2 = test system: PHKG2
# PIK3C2B = test system: PIK3C2B
# PIK3C2G = test system: PIK3C2G
# PIK3CA(C420R) = test system: PIK3CA(C420R)
# PIK3CA(E542K) = test system: PIK3CA(E542K)
# PIK3CA(E545A) = test system: PIK3CA(E545A)
# PIK3CA(E545K) = test system: PIK3CA(E545K)
# PIK3CA(H1047L) = test system: PIK3CA(H1047L)
# PIK3CA(H1047Y) = test system: PIK3CA(H1047Y)
# PIK3CA(I800L) = test system: PIK3CA(I800L)
# PIK3CA(M1043I) = test system: PIK3CA(M1043I)
# PIK3CA(Q546K) = test system: PIK3CA(Q546K)
# PIK3CA = test system: PIK3CA
# 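Further: KINOMEscan scanMAX binding as percent activity remaining versus control; lower means stronger binding.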
SMILES,Percent Control (PDGFRB) [%],Percent Control (PDPK1) [%],Percent Control (PFCDPK1(P.falciparum)) [%],Percent Control (PFPK5(P.falciparum)) [%],Percent Control (PFTAIRE2) [%],Percent Control (PFTK1) [%],Percent Control (PHKG1) [%],Percent Control (PHKG2) [%],Percent Control (PIK3C2B) [%],Percent Control (PIK3C2G) [%],Percent Control (PIK3CA(C420R)) [%],Percent Control (PIK3CA(E542K)) [%],Percent Control (PIK3CA(E545A)) [%],Percent Control (PIK3CA(E545K)) [%],Percent Control (PIK3CA(H1047L)) [%],Percent Control (PIK3CA(H1047Y)) [%],Percent Control (PIK3CA(I800L)) [%],Percent Control (PIK3CA(M1043I)) [%],Percent Control (PIK3CA(Q546K)) [%],Percent Control (PIK3CA) [%]
NS(=O)(=O)c1ccc(N/N=C2\C(=O)Nc3ccc(Cl)cc32)cc1 [GW280670X],29,100,81,100,100,100,100,100,100,88,100,100,100,100,100,100,100,100,100,100
COc1cc(C)c(N(C)C(=O)CN(C)C)cc1Nc1nc(Nc2cccc(F)c2C(N)=O)c2cc[nH]c2n1 [GSK2219385],100,97,100,76,79,100,100,83,100,92,84,100,97,100,100,67,100,100,100,100
C/C(Nc1ccc(S(N)(=O)=O)cc1)=C1/C(=O)Nc2ccccc21 [GW335962X],59,100,77,91,95,72,94,53,100,90,95,100,100,100,100,85,100,100,100,100
Cl.O=C(Nc1ccc(Oc2ccc3[nH]c(NC(=O)c4ccccc4)nc3c2)cc1)Nc1cc(C(F)(F)F)ccc1F [GW709042A],1.2,100,100,100,100,97,100,100,100,97,81,100,95,100,100,80,100,100,100,100
CCS(=O)(=O)c1ccc(OC)c(Nc2ncc(-c3cccc(F)c3)o2)c1 [GW621970X],5.4,100,4.1,100,100,95,100,100,100,100,100,100,100,100,100,97,100,93,100,100
Cl.O=S1CCN(Cc2ccc(-c3ccc4ncnc(Nc5ccc(OCc6ccccc6)c(F)c5)c4c3)o2)CC1 [GW576924A],100,100,83,100,100,100,100,100,100,78,100,100,100,100,100,100,100,88,100,100
C[C@@H](Oc1cc(-n2cnc3ccc(OC4CCN(C)CC4)cc32)sc1C(N)=O)c1ccccc1Cl [GSK579289A],12,100,74,76,74,95,86,81,32,78,60,80,67,78,76,100,78,72,100,65
CC1=C(C(=O)Nc2ccc3[nH]ncc3c2)C(c2ccc(Cl)c(Cl)c2)CC(=O)N1 (stereo not shown) [GSK299115A],99,100,87,71,66,49,100,84,84,77,90,73,90,73,97,76,78,68,83,82
CN(C)CCNC(=O)Nc1ccc(N(C)c2ccnc(Nc3ccc(CS(C)(=O)=O)cc3)n2)cc1.Cl [GW830900A],0,83,83,100,90,100,92,100,100,95,100,84,100,80,100,98,86,92,87,92
COc1ccccc1-c1cc(/C=C2\C(=O)Nc3ncc(Br)cc32)cc(Br)c1O [GW442130X],72,89,100,100,100,100,100,100,59,87,78,100,76,100,100,50,100,60,100,83
Cl.c1ccc(Cc2nc3ccc(Nc4ncnc5ccccc45)cc3[nH]2)cc1 [GR269666A],100,100,83,100,100,100,100,97,100,89,100,100,100,99,100,100,100,100,100,100
COc1ccc(COc2ccc(Cc3cnc(N)nc3N)cc2OC)cc1 [GW632580X],92,100,70,71,80,74,100,96,86,100,100,96,100,91,75,100,93,100,100,76
Nc1ncnc2occ(-c3ccc(NC(=O)Nc4cc(C(F)(F)F)ccc4F)cc3)c12 [GW770249X],0,57,83,100,46,18,100,100,100,88,100,100,100,100,100,100,100,90,100,100
CCS(=O)(=O)c1ccc(OC)c(Nc2ncc(-c3cccc(OC)c3)o2)c1 [GW580509X],9.7,100,7.8,100,100,100,100,100,100,97,100,100,100,100,100,98,100,100,100,100
COc1cc(/C=N/Nc2ncnc3[nH]ncc23)ccc1O [GW578748X],38,83,18,100,96,100,100,88,72,51,97,63,82,59,18,84,51,43,62,82
NS(=O)(=O)c1ccc(N/N=C2\C(=O)Nc3ccc(C(=O)NCc4ccncc4)cc32)cc1 [GW300657X],74,65,85,57,49,73,100,70,100,86,90,85,100,75,89,72,85,94,83,100
COc1ccc2c(-c3ccnc(Nc4cccc(OC(F)(F)F)c4)n3)cnn2n1 [GW810372X],100,100,81,100,100,100,100,100,100,74,86,100,90,97,75,82,91,100,100,100
Cc1cc(O)cc(C)c1/C=C/c1cncc(C(N)=O)c1 [GW435821X],0.5,96,75,100,100,100,100,100,97,85,100,100,100,100,100,100,100,88,100,96
O=C(Nc1n[nH]c2nc(-c3ccc(O)cc3)c(Br)cc12)C1CC1 [SB-725317],3.4,100,32,100,92,84,100,100,100,100,92,100,100,100,100,93,100,100,100,100
CCn1c(-c2nonc2N)nc2c(C#CC(C)(C)O)nc(OCCNC)cc21.Cl [GSK949675],100,79,100,100,100,100,100,100,82,100,100,100,88,100,100,77,100,100,100,75
